Test results taken from PubChem BioAssay (EPA / NIEHS).
Activity calls are given as the source filed them. The calls were made as follows: active = hit-call score of the fitted dose curve at least 0.9, where 1 is the maximum; inactive = score below 0.9.

How the values were obtained:
Details in all cases: actives raise or lower the signal
[1] = CEETOX_H295R_ANDR_noMTC: CeeTox H295R High-throughput Steroidogenesis Assay for Androstenedione (ANDR), maximum tolerated concentration (MTC) filtered results only (AID 2283915)
Method in brief: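 Androstenedione secreted into medium was measured by LC-MS/MS after MTBE extraction. Human adrenal H295R cells received 10 uM forskolin for 48 h before 48 h chemical exposure (0.1% DMSO). Gain or loss fitted against DMSO, including concentrations above the MTT-derived MTC.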

[2] = CEETOX_H295R_ESTRADIOL_noMTC: CeeTox H295R High-throughput Steroidogenesis Assay for Estradiol, maximum tolerated concentration (MTC) filtered results only (AID 2283919)
Method in brief: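 Readout: dansyl-derivatized estradiol quantified by LC-MS/MS in medium from H295R cells dosed 48 h (0.1% DMSO) following 48 h forskolin (10 uM) prestimulation. Gain or loss of signal fitted against DMSO; no MTC filtering applied.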

[3] = CEETOX_H295R_ESTRONE_noMTC: CeeTox H295R High-throughput Steroidogenesis Assay for Estrone, maximum tolerated concentration (MTC) filtered results only (AID 2283921)
Method in brief: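 Estrone in spent medium, quantified by tandem MS following dansyl chloride derivatization, after 48 h chemical exposure (0.1% DMSO) of forskolin-prestimulated (10 uM, 48 h) H295R cells; concentrations not MTC-filtered, bidirectional fit against DMSO.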

[4] = CEETOX_H295R_TESTO_noMTC: CeeTox H295R High-throughput Steroidogenesis Assay for Testosterone (TESTO), maximum tolerated concentration (MTC) filtered results only (AID 2283924)
Method in brief: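 Medium testosterone, measured by HPLC-MS/MS after liquid-liquid extraction, was fitted in both directions relative to DMSO without MTC filtering. Adrenal H295R cells received 48 h chemical exposure (0.1% DMSO final) after 48 h forskolin (10 uM) prestimulation; viability by MTT.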

Measured: outcome

CCCCCCCCOC(=O)c1ccccc1C(=O)OCCCCCCCC
inactive: all assays above
